Data taken from PubChem BioAssay (NCATS).
Results filed as inconclusive are left out. Unless noted, calls follow the shape of the dose curve; as a rule, active = well fitted curve in either direction with a large enough effect (not every such curve was filed as active); inconclusive = small, poorly fitted or top-dose-only effect, or another doubt; inactive = flat fitted curve, though single readings scatter.

What was measured:
[1] = AP1 Signaling Pathway (AID 357); details: ME-180 AP-1-bla reporter, EGF-induced, beta-lactamase ratio, 5 h; at 17.2 µM (top of the series) unless noted;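 also: ME-180 reporter cells stimulated with EGF at its EC50 level; % is scaled to controls: 0 for no effect and ±100 for the full control effect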
Outline: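 First, ME-180 AP-1-bla cells were cultured overnight at 37 °C in low-serum Opti-MEM. Next, titrated compounds with EC50 EGF were incubated 5 hours. Finally, CCF4 was added for 2.5 hours and the 460/530 nm ratio recorded.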

[2] = NFAT Signaling Pathway (AID 444); details: Jurkat NFAT-bla M1, carbachol, beta-lactamase ratio, 5 h; at 17.2 µM (top of the series) unless noted;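 also: carbachol stimulus at about its EC50 of 1 µM final; % is scaled to controls: 0 for no effect and ±100 for the full control effect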
Outline: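 Read-out: CCF4 FRET ratio (460 nm/530 nm) after 1 h RT dye loading, used for %activity and AC50 from titration series. Cells: Jurkat NFAT-β-lactamase/M1 line, treated with compound plus 1 uM carbachol for 5 h, 37 °C.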

[3] = Stat Signaling Pathway (AID 446); details: ME-180 SIE beta-lactamase reporter, IL-6 stimulated, 5 h; at 17.2 µM (top of the series) unless noted;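 also: ME-180 cervical cancer cells given 40 pM IL-6 alongside compound; SIE-controlled beta-lactamase reporter measured as 460/530 nm FRET emission ratio; % is scaled to controls: 0 for no effect and ±100 for the full control effect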
Outline: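 ME-180 cells carrying a SIE-driven beta-lactamase reporter are stimulated with 40 pM IL-6 for 5 h at 37C in the presence of compound. The 460/530 nm FRET substrate ratio is read after 2.5 h at RT. Data are normalised to 300 pM IL-6 and to 125 nM JAK inhibitor controls.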

[4] = target: Glucocorticoid receptor (Homo sapiens) (UniProt P04150); assay: GR-GFP Redistribution (AID 450;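 active = compounds whose dose series gives a full or clear partial fitted curve of increased nuclear translocation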; also: potency is read from the fitted curve at half-maximal effect); details: U2OS GR-GFP nuclear translocation, laser cytometry, 2 h; series mostly up to 20.6 µM
Chain of Glucocorticoid receptor (Homo sapiens) (P04150 whole entry, looked up): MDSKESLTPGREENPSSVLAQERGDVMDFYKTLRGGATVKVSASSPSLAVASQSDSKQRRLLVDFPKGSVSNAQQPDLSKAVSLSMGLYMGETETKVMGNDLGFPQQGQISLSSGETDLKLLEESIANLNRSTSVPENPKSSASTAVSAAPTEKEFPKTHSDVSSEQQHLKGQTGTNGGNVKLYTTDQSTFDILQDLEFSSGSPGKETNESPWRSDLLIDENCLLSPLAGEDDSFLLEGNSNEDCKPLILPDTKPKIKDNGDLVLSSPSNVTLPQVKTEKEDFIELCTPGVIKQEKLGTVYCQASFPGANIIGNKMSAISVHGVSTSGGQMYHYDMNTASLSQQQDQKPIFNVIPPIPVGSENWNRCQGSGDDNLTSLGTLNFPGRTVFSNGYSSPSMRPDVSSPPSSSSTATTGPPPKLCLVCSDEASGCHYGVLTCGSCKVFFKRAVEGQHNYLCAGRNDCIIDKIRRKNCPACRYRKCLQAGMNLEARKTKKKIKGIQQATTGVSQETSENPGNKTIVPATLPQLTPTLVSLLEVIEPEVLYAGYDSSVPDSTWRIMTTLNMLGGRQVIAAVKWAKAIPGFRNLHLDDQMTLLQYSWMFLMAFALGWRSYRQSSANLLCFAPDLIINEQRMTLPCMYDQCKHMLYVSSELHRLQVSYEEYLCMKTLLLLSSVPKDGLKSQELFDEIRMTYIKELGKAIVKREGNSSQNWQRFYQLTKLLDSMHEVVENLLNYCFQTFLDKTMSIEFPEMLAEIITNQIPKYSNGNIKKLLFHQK

CC(NC(=O)NCCCn1ccnc1)(C(F)(F)F)C(F)(F)F
inactive: activity change, negative = inhibition [1] 18.8% | activity change, negative = inhibition [2] -6.4% | activity, negative = inhibition [3] 5.85% | Potency [4] > 20.6 µM

COc1ccccc1N(O)C1CC(=O)N(c2ccc(F)cc2)C1=O (configuration not stated)
inactive: activity change, negative = inhibition [1] -0.204% | activity change, negative = inhibition [2] -3.85% | activity, negative = inhibition [3] 1.38% | Potency [4] > 20.6 µM

Cc1ccc(S(=O)(=O)/C(C#N)=C/c2c(N3CCN(C)CC3)nc3ccccn3c2=O)cc1
inactive: activity change, negative = inhibition [1] -12.9% | activity change, negative = inhibition [2] -5.08% | activity, negative = inhibition [3] 1.8% | Potency [4] > 20.6 µM

C=CC(O)Cc1c(C)n[nH]c1C (configuration not stated)
inactive: activity change, negative = inhibition [1] 18.3% | activity change, negative = inhibition [2] 4.36% | activity, negative = inhibition [3] 7.01% | Potency [4] > 20.6 µM

COc1cccc(NC(=O)CSC2=C(C#N)C(c3ccco3)C3=C(CCCC3=O)N2)c1 (configuration not stated)
inactive: activity change, negative = inhibition [1] -18.7% | activity change, negative = inhibition [2] -16% | activity, negative = inhibition [3] -7.07% | Potency [4] > 20.6 µM

CCc1c(C(=O)O)[nH]c2ccc(Br)cc12
inactive: activity change, negative = inhibition [1] 8.39% | activity change, negative = inhibition [2] -22% | activity, negative = inhibition [3] -0.02% | Potency [4] > 20.6 µM

CCN=C1SC(C(=O)Nc2ccc(Cl)c(Cl)c2)CC(=O)N1CC (configuration not stated)
inactive: activity change, negative = inhibition [1] -19.4% | activity change, negative = inhibition [2] 10.1% | activity, negative = inhibition [3] 4.81% | Potency [4] > 20.6 µM

COC(=O)CCc1c(C)[nH]c(=S)[nH]c1=O
inactive: activity change, negative = inhibition [1] 7.36% | activity change, negative = inhibition [2] 14.4% | activity, negative = inhibition [3] 1.45% | Potency [4] > 20.6 µM

COc1ccc(C2Nc3ccccc3C(=O)N2Cc2ccco2)cc1CN1C(=O)c2ccccc2C1=O (configuration not stated)
inactive: activity change, negative = inhibition [1] -19.7% | activity change, negative = inhibition [2] -14.1% | activity, negative = inhibition [3] -19.4% | Potency [4] > 20.6 µM

COc1ccc(C(=O)c2ccc(N3CCOCC3)cc2)c(OC)c1
inactive: activity change, negative = inhibition [1] -17.3% | activity change, negative = inhibition [2] 13.3% | activity, negative = inhibition [3] 1.25% | Potency [4] > 20.6 µM

CC(C)c1nc(N2CCOCC2)c(C#N)c2c1CCC2
inactive: activity change, negative = inhibition [1] -24.1% | activity change, negative = inhibition [2] -23.6% | activity, negative = inhibition [3] -8.37% | Potency [4] > 20.6 µM

Nc1nnnn1/N=C/c1cccs1
inactive: activity change, negative = inhibition [1] 7.92% | activity change, negative = inhibition [2] -9.98% | activity, negative = inhibition [3] 2.51% | Potency [4] > 20.6 µM

COc1ccc(-n2ncc3c(Nc4cccc(C)c4)ncnc32)cc1
inactive: activity change, negative = inhibition [1] 1.56% | activity change, negative = inhibition [2] -11.9% | activity, negative = inhibition [3] -27.7% | Potency [4] > 20.6 µM

CN(C)c1nc(OCCOC(=O)Nc2ccc(Cl)cc2Cl)nc(N(C)C)n1
inactive: activity change, negative = inhibition [1] -3.73% | activity change, negative = inhibition [2] -3.72% | activity, negative = inhibition [3] -7.35% | Potency [4] > 20.6 µM

Cc1cccn2c(=O)c3cc(C#N)c(=N)n(Cc4ccncc4)c3nc12
inactive: activity change, negative = inhibition [1] 6.9% | activity change, negative = inhibition [2] -26.5% | activity, negative = inhibition [3] -5.05% | Potency [4] > 20.6 µM

COc1ccc(OC)c(NC(=O)CSc2nnc(-c3ccco3)n2-c2ccc(C(=O)O)cc2)c1
inactive: activity change, negative = inhibition [1] -4.17% | activity change, negative = inhibition [2] 15.9% | activity, negative = inhibition [3] -4.38% | Potency [4] > 20.6 µM

Cc1ccc(N2C(=O)CC(Cn3nc(C)cc3C)C2=O)cc1 (configuration not stated)
inactive: activity change, negative = inhibition [1] -1.66% | activity change, negative = inhibition [2] 6.84% | activity, negative = inhibition [3] 13.4% | Potency [4] > 20.6 µM

COc1cccc(/C(O)=C2/C(=O)C(=O)N(CCN(C)C)C2c2ccc(Br)cc2)c1 (configuration not stated)
inactive: activity change, negative = inhibition [1] -1.11% | activity change, negative = inhibition [2] 20.3% | activity, negative = inhibition [3] 0.896% | Potency [4] > 20.6 µM
